Reference: PubChem BioAssay AID589 (National Center for Advancing Translational Sciences (NCATS), 2007)
About 6,200 (11%) of roughly 59,000 compounds were called active. Another 9% or so got no clear call; they are omitted. No stated cut-off is given here; in the data, active means max dye-equivalent concentration above about 10 nM; inconclusive means mostly about 1.1 nM to 9.6 nM; inactive means weaker than that. The entries come from a sample that favours actives as a whole.

assay: qHTS Assay for Spectroscopic Profiling in 4-MU Spectral Region; details: compound autofluorescence, 340/450 nm, 4-MU equivalents; stronger effect = higher value
Summary of the method: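 Compounds in 100 mM Tris, pH 8.0, incubated 15 min at room temperature, then fluorescence read at 340 nm excitation/450 nm emission. Signal converted to 4-MU dye-equivalent concentration using an on-plate six-point 4-MU standard curve.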

Max dye-equivalent concentration, inactive:
Cc1ccc2c(CSc3nncs3)cc(=O)oc2c1
CO[C@@H]1/C=C\O[C@]2(C)Oc3c(C)c(O)c4c(O)c(c(CN(C)C)c(O)c4c3C2=O)NC(=O)/C(C)=C\C=C[C@@H](C)[C@@H](O)[C@H](C)[C@@H](O)[C@H](C)[C@H](OC(C)=O)[C@@H]1C
CN(C)/C=C/c1c(C#N)c(=O)ncn1Cc1ccccc1
COc1ccc(S(=O)(=O)N2CCCC(C(=O)N3CCN(C)CC3)C2)cc1C (configuration not stated)
COc1ccc(CNc2ncncc2-c2ccccc2C)c(OC)c1
C=CCn1c(COc2ccccc2)nnc1SCC(=O)NCC(=O)OCC
CC1CCCN(C(=O)Cn2c(=O)oc3ccccc32)C1 (configuration not stated)
CCCOP(=O)(c1ccc(N(C)C)cc1)C(O)c1cc(OC)c(OC)c(OC)c1 (configuration not stated)
COc1cccc2cc(C(C)N(CCCN3CCOCC3)C(=O)Nc3ccc(Cl)cc3)oc12 (configuration not stated)
COc1ccccc1CNC(=O)CCn1c(=O)sc2ccccc21
Cc1ccn2cc(-c3nonc3C)cc2c1
CCN(CC)C(=O)CSc1nnc(-c2cnccn2)n1-c1ccc(C)cc1
Cn1c(NC(=O)c2ccco2)c(-c2ccccc2Cl)c(=O)c2ccccc21
COc1ccccc1C(=O)n1nc(-c2ccccc2)nc1N
CCN(CC)Cc1c(C(=O)OC)nnn1-c1nonc1N
CC(C)NC[C@H](O)c1ccc2ccccc2c1
CC1CCc2sc3nc(N4CCN(CCO)CC4)n4ncnc4c3c2C1 (configuration not stated)
Cc1ccc(CNC(=O)C2CC(=O)N(C3CCCCCCC3)C2)cc1 (configuration not stated)
COc1ccccc1N1CCN(C(=O)c2ccc(S(=O)(=O)N3CCCCC3)cc2)CC1
CCN(CC)S(=O)(=O)c1cccc(C(=O)Nc2cc(C)nn2-c2nc(C)cc(C)n2)c1
Cc1ccccc1Nc1nnc(C)c(=O)[nH]1
CCCOc1ccccc1-c1nc(SCCC(=O)O)n[nH]1
COc1ccc(CCN(C)CCN2C(=O)c3ccccc3C2=O)cc1OC
O=C(c1ccncc1)N1CCC2(CCCN(C(c3ccccc3)c3ccccc3)C2)CC1
CCCOc1ccc(NC(=O)C2CCCNC2=O)cc1 (configuration not stated)
CCOc1ccc(-c2cn(S(=O)(=O)c3cccc4nsnc34)nc2N)cc1
CC(C)c1cc(CN(C)C)c(O)c(C(C)(C)C)c1
COc1cccc(NC(=O)C2CCCN2C(=O)OCc2ccccc2)c1 (configuration not stated)
CC1(C)C2CCC1(C)C(OC(=O)CCn1ccnc1)C2 (configuration not stated)
Cc1ccccc1N1CC(c2nc3ccccc3[nH]2)CC1=O (configuration not stated)
CCS(=O)(=O)n1nc(-c2ccc(OC)cc2)nc1SC
Cc1oc2nc(SCC(=O)NCc3cccnc3)nc(N)c2c1C
COCC(=O)N1CCC2(CCCN(c3ccccc3)C2)CC1
O=C(COC(=O)c1ccc(Oc2ccccc2)cc1)Nc1nnc(-c2ccccc2)o1
Cc1ccc(C(=O)N2CCCCCC2)cc1Br
O/N=C(\c1ccc2c(c1)OCCO2)C1CCCCC1
Cc1ccccc1OCCC(=O)Nc1c(C)n(C)n(-c2ccccc2)c1=O
CCCc1nnc(NC(=O)c2cc(OC)cc(OC)c2)s1
Cc1ccccc1CSc1nnc(-c2ccccn2)n1N
CCOC(=O)c1sc(NC(=O)c2cc(S(=O)(=O)N3CCOCC3)ccc2C)nc1C
CCOC(=O)CN(C(=O)CN1CCOCC1)c1ccc(Br)cc1
N#Cc1ccc(COC(=O)Cn2nnc(-c3ccccc3)n2)cc1
C=C(Br)Cn1c(CCCC)nc2ccccc21
COc1cccc(Cn2c(=O)c(C)nc3cnc(Oc4ccccc4)nc32)c1
CCOc1ccc(NC(=O)N(CCC(C)C)C(C)c2ccco2)cc1 (configuration not stated)
O=C(NCCC1=CCCCC1)C1CCN(Cc2cnn(-c3ccccc3)c2-n2cccc2)CC1
CCOc1ccccc1-n1c(SCC(=O)N2CCCC2)nnc1-c1ccoc1C
Cc1ccc(-c2nnn(CC(=O)N(CCO)C(C(=O)NC(C)(C)C)c3ccncc3)n2)cc1 (configuration not stated)
Nc1nonc1-c1noc(-c2ccc(Br)o2)n1
O=C(CC1OC(=O)c2ccccc21)NC1CCCCC1 (configuration not stated)
Cc1ccc(C(=O)Nc2ccccc2C(=O)NC2CCCCC2)cc1S(=O)(=O)N1CCOCC1
CCn1c(NCCc2ccc(OC)c(OC)c2)nc2c1c(=O)n(C)c(=O)n2C
COc1ccc(N(C(=O)c2cccnc2)S(=O)(=O)c2ccc3c(c2)n(C)c(=O)n3C)cc1
CNC(=O)c1ccc2nc(NC(C)=O)sc2c1
CCS(=O)(=O)N1CCCC(C(=O)NCc2ccc(C)cc2)C1 (configuration not stated)
CC(=NCC1CCCO1)c1c(O)[nH]c(=O)[nH]c1=O (configuration not stated)
Cc1c(O)c(Br)c(C)c(O)c1Br (tested in a mixture with another compound)
CCCCC[C@H](O)CCCC(=O)O
COc1ccc(CNc2ncnc3ccc(-c4cccnc4)cc23)c(OC)c1
Cc1nc(SCC(=O)Nc2cc(C)on2)c2c3c(sc2n1)CCCC3
CCC(=O)Nc1ccccc1N1CCN(S(C)(=O)=O)CC1
Cc1cccc(-n2c(N)c(C(=O)N3CCN(C)CC3)sc2=S)c1
Cc1ccc2nc(NC3=NCN(CCc4ccccc4)CN3)nc(C)c2c1
CCN(Cc1ccncc1)C(=O)c1cccc(S(=O)(=O)N2CCOCC2)c1
COc1cccc(OCC(=O)Nc2ccccc2C(N)=O)c1
CCCCC(=O)Nc1cc(C)c2c(=O)oc3ccccc3c2n1
COC(=O)[C@H](Cc1ccccc1)NC(=O)N1CC(C)OC(C)C1 (some centres not stated)
COc1ccc(-c2cc(C(F)(F)F)nc(SCCC(=O)NCc3ccco3)n2)cc1
O=C(O)c1cccc(S(=O)(=O)NCCO)c1
Cc1cc(C(F)(F)F)c(C#N)c(SCC(=O)NC2CC2)n1
Cn1c(Cc2csc(N)n2)nnc1SC/C=C/c1ccccc1
CCC(=O)Nc1cccc(NC(=O)CSc2nnc(-c3ccc(NS(C)(=O)=O)cc3)n2C)c1
COC(=O)C1=C(N)Oc2cc(C)oc(=O)c2C1c1cccnc1 (configuration not stated)
CCOC(=O)CSc1nc2c(sc(=S)n2CCc2ccccc2)c(=O)n1Cc1ccco1
COCc1nnc(NC(=O)CS(=O)(=O)Cc2ccccc2)s1
CN(C)C(=O)/N=N\C(=O)N(C)C
COc1ccc(S(=O)(=O)N2CCCCC2)cc1Br
N#CCCN(CCC#N)c1nnc(-c2ccccc2)s1
CCN(c1ccccc1)S(=O)(=O)c1cccc(C(=O)O)c1
CCOC(=O)N1CCN(C(=O)CNC(=O)Cc2ccc(Cl)cc2)CC1
Cc1cc(O)ccc1-c1cnc2ccccc2n1
N=c1c2c3c(sc2ncn1CCCN1CCOCC1)CCCCC3
Cc1cc(C)c2[nH]c(=O)c(C(c3nnnn3Cc3ccc4c(c3)OCO4)N3CCCC3)cc2c1 (configuration not stated)
COc1ccc(C(=O)CSc2nnc(COc3ccccc3)n2Cc2ccco2)cc1
COc1ccc(-c2nc(SCC(=O)N3CCOCC3)n[nH]2)cc1
COC(=O)Cc1csc(Nc2c(C)n(C)n(-c3ccccc3)c2=O)n1

Max dye-equivalent concentration, active:
COc1ccc2nc(NC3=NCN(CC4CCCO4)CN3)nc(C)c2c1 (configuration not stated) 92 nM
O=c1[nH]c(=O)c2nc3ccccc3nc2[nH]1 210 nM
Cc1cc(C(F)(F)F)n2ncc(-c3ccccc3)c2n1 12 nM
N#Cc1cccc(-c2nc3cnc(N4CCNCC4)nc3n(C3CC3)c2=O)c1 300 nM
Cn1c(=S)c2[nH]c(SCCCc3ccccc3)nc2n(C)c1=O 13 nM
CN1c2ccccc2-c2nc3ccccc3n2C1c1ccco1 (configuration not stated) 2800 nM
COc1ccc2[nH]c(=O)c(CN(Cc3nnnn3CCc3ccccc3)CC3CCCO3)cc2c1 (configuration not stated) 360 nM
CC1(C)Cc2c(C#N)c(SCc3nc4ccccc4[nH]3)nc(N3CCOCC3)c2CO1 28 nM
Cc1ccc(C(=O)CS(C)(=O)=O)cc1 20 nM
COc1ccc2[nH]c3c(=O)n(Cc4ccco4)cnc3c2c1 92 nM
O=C(CC1Nc2ccccc2NC1=O)Nc1ccccc1 (configuration not stated) 89 nM
c1cncc(CNc2ccnc(-c3ccc4c(c3)OCO4)n2)c1 14 nM
O=c1c(-c2cccs2)nc2cnc(Oc3ccccc3)nc2n1-c1ccccc1 18 nM
O=C(Nc1nncs1)c1ccccc1NS(=O)(=O)c1cccs1 530 nM
Cc1cc2nc(-c3ccc(NC(=O)c4cccnc4)cc3)oc2cc1C 15 nM
O=C(NCc1ccccn1)c1cc2ccccc2oc1=O 22 nM
CCOc1cc(NC(=O)c2ccco2)c(OCC)cc1NC(=O)COc1ccccc1 85 nM
COC(=O)c1ccc(C2C3=C(Nc4nnnn42)c2ccccc2OC3)cc1 (configuration not stated) 59 nM
Cc1nc2c(c(=O)n1Cc1ccco1)c1nc3ccccc3nc1n2Cc1ccccc1 93 nM
COc1ccc(-n2c(SCC(=O)NCc3cccs3)nnc2-c2ccoc2C)cc1 23 nM
OCCCN1c2ccccc2Nc2nnc(-c3ccccc3)cc21 94 nM
